From PubChem BioAssay (EPA / NIEHS) come the findings set out here.

As usually defined, the AC50 is the concentration at which the activity in the assay is half-maximal.

Activity calls are given as the source filed them. Rule for the calls: active = hit-call score of the fitted dose curve at least 0.9, where 1 is the maximum; inactive = score below 0.9.

Common to all, as to settings: mRNA level, 48 h; actives raise or lower the signal
Read-out in assay [1]: Interleukin 6 (IL6), IL6 (gene 3569)
Nature of the assay: LTEA_HepaRG_IL6: Life Technologies and Expression Analysis (LTEA) Assay for Interleukin 6 (IL6) using HepaRG (AID 2283509). The procedure, abridged: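 Differentiated human HepaRG cells, plated 48 h then switched to serum-free induction medium, were exposed in duplicate for 48 h to eight half-log concentrations up to 100 uM in 0.5% DMSO. IL6 mRNA measured by qRT-PCR, normalized to ACTB/GAPDH/POLR2A.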

Read-out in assay [2]: Interleukin 6 Receptor (IL6R), IL6R (gene 3570)
The assay can be described thus: LTEA_HepaRG_IL6R: Life Technologies and Expression Analysis (LTEA) Assay for Interleukin 6 Receptor (IL6R) using HepaRG (AID 2283510).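 For AC50: TaqMan qRT-PCR signal normalized to ACTB GAPDH and POLR2A housekeeping genes.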 Summed up:
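Readout is IL6R transcript level by TaqMan qRT-PCR, normalized to three housekeeping genes and fitted bidirectionally against 0.5% DMSO controls. Human HepaRG cells received chemicals for 48 h in serum-free induction medium, highest concentration 100 uM.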

Read-out in assay [3]: Potassium channel subfamily K member 1 (KCNK1), KCNK1 (gene 3775)
Nature of the assay: LTEA_HepaRG_KCNK1: Life Technologies and Expression Analysis (LTEA) Assay for Potassium channel subfamily K member 1 (KCNK1) using HepaRG (AID 2283511). Summed up: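 Differentiated human HepaRG cells in serum-free induction medium were exposed in duplicate for 48 h to 8 half-log concentrations up to 100 uM in 0.5% DMSO. KCNK1 mRNA was measured by TaqMan qRT-PCR, normalized to ACTB, GAPDH and POLR2A, and fitted bidirectionally versus DMSO.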

Read-out in assay [4]: Keratin 19 (KRT19), KRT19 (gene 3880)
The assay can be described thus: LTEA_HepaRG_KRT19: Life Technologies and Expression Analysis (LTEA) Assay for Keratin 19 (KRT19) using HepaRG (AID 2283512). Summed up:
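Gene-expression endpoint in the human liver line HepaRG after 48 h exposure to up to 100 uM test chemical with 0.5% DMSO vehicle; KRT19 mRNA by qRT-PCR, analyzed bidirectionally versus DMSO.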

Read-out in assay [5]: JUN Transcription Factor, JUN (gene 3725)
Nature of the assay: LTEA_HepaRG_JUN: Life Technologies and Expression Analysis (LTEA) Assay for JUN Transcription Factor using HepaRG (AID 2283513). Summed up:
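Cells plated 48 h, medium switched to serum-free induction medium, then dosed 48 h (100 uM top, half-log dilutions, 0.5% DMSO). RNA isolated; JUN measured by qRT-PCR against three housekeeping genes; gain or loss fitted relative to DMSO.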

Read-out in assay [6]: Lipase C (LIPC), LIPC (gene 3990)
The assay can be described thus: LTEA_HepaRG_LIPC: Life Technologies and Expression Analysis (LTEA) Assay for Lipase C (LIPC) using HepaRG (AID 2283514). Summed up: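 Differentiated human HepaRG cells in serum-free induction medium were exposed in duplicate for 48 h to eight concentrations (top 100 uM, half-log steps, 0.5% DMSO). LIPC mRNA was quantified by TaqMan qRT-PCR, normalized to ACTB, GAPDH and POLR2A, with bidirectional fitting versus DMSO.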

Read-out in assay [7]: Lipoprotein lipase (LPL), LPL (gene 4023)
Nature of the assay: LTEA_HepaRG_LPL: Life Technologies and Expression Analysis (LTEA) Assay for Lipoprotein lipase (LPL) using HepaRG (AID 2283515). Summed up: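 Differentiated human HepaRG cells in serum-free induction medium were exposed in duplicate for 48 h to eight half-log concentrations (top 100 uM) in 0.5% DMSO. LPL mRNA was quantified by TaqMan qRT-PCR, normalized to ACTB, GAPDH and POLR2A.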

Read-out in assay [8]: MicroRNA 122 (MIR122), gene 406906
The assay can be described thus: LTEA_HepaRG_MIR122: Life Technologies and Expression Analysis (LTEA) Assay for MicroRNA 122 (MIR122) using HepaRG (AID 2283516). Note: the transcript read is the microRNA miR-122. The procedure, abridged: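 HepaRG plated 48 h, switched to serum-free induction medium, then treated in duplicate for 48 h (100 uM top, half-log steps, 0.5% DMSO vehicle). RNA isolated, qRT-PCR performed, concentration-response fitted both directions relative to DMSO.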

Read-out in assay [9]: matrix metalloproteinase-10 (MMP10), MMP10 (gene 4319)
Nature of the assay: LTEA_HepaRG_MMP10: Life Technologies and Expression Analysis (LTEA) Assay for matrix metalloproteinase-10 (MMP10) using HepaRG (AID 2283517). The procedure, abridged: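 HepaRG, collagen I, ~100,000 cells/well; serum-free induction medium; 48 h exposure, duplicate, 8-pt half-log to 100 uM, 0.5% DMSO. Readout: TaqMan qRT-PCR, normalized to ACTB/GAPDH/POLR2A; bidirectional fit vs DMSO.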

Read-out in another assay: MYC, MYC (gene 4609)
The assay can be described thus: LTEA_HepaRG_MYC: Life Technologies and Expression Analysis (LTEA) Assay for MYC using HepaRG (AID 2283518). Summed up: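 Cells are thawed, plated and cultured 48 h, then treated for 48 h with test chemicals (eight half-log concentrations from 100 uM, 0.5% DMSO vehicle). RNA is isolated and MYC expression quantified by qRT-PCR against three housekeeping genes.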

Read-out in assay [10]: matrix metalloproteinase-3 (MMP3), MMP3 (gene 4314)
Nature of the assay: LTEA_HepaRG_MMP3: Life Technologies and Expression Analysis (LTEA) Assay for matrix metalloproteinase-3 (MMP3) using HepaRG (AID 2283519). Summed up: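 Differentiated human HepaRG cells, plated 48 h on collagen I, were exposed in duplicate for 48 h in serum-free induction medium to eight half-log concentrations up to 100 uM in 0.5% DMSO. MMP3 mRNA was quantified by TaqMan qRT-PCR, normalised to ACTB, GAPDH and POLR2A.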

Read-out in assay [11]: Paternally Expressed 10 (PEG10), PEG10 (gene 23089)
The assay can be described thus: LTEA_HepaRG_PEG10: Life Technologies and Expression Analysis (LTEA) Assay for Paternally Expressed 10 (PEG10) using HepaRG (AID 2283520). The procedure, abridged:
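HepaRG, 48 h post-plating → serum-free induction medium → 48 h chemical exposure (duplicate, 8-pt, max 100 uM, half-log, 0.5% DMSO) → lysis in RLT → TaqMan qRT-PCR for PEG10, ACTB/GAPDH/POLR2A normalisation.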

Read-out in assay [12]: Nuclear factor NF-kappa-B p105 subunit (Homo sapiens) (UniProt P19838)
Nature of the assay: LTEA_HepaRG_NFKB1: Life Technologies and Expression Analysis (LTEA) Assay for Nuclear Factor Kappa B Subunit 1 (NFKB1) using HepaRG (AID 2283521).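 For outcome: TaqMan qRT-PCR transcript normalised to ACTB GAPDH and POLR2A housekeeping genes.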 The procedure, abridged: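 Human HepaRG cells receive eight half-log concentrations, highest 100 uM, for 48 h. NFKB1 expression is then quantified by qRT-PCR and analysed for up- or down-regulation relative to 0.5% DMSO vehicle.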

Read-out in assay [13]: Protein phosphatase 2A (PPP2R4), PTPA (gene 5524)
The assay can be described thus: LTEA_HepaRG_PPP2R4: Life Technologies and Expression Analysis (LTEA) Assay for Protein phosphatase 2A (PPP2R4) using HepaRG (AID 2283522). Summed up: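 Readout is PPP2R4 transcript level by microfluidic qRT-PCR after 48 h chemical treatment of human HepaRG liver cells. Concentrations spanned 100 uM downward in half-log steps; gain or loss of signal was fitted relative to DMSO.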

Read-out in assay [14]: Phosphatase and tensin (PTEN), PTEN (gene 5728)
Nature of the assay: LTEA_HepaRG_PTEN: Life Technologies and Expression Analysis (LTEA) Assay for Phosphatase and tensin (PTEN) using HepaRG (AID 2283523). Summed up:
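Differentiated human HepaRG cells, plated 48 h then switched to serum-free induction medium, were exposed in duplicate for 48 h to eight half-log concentrations up to 100 uM in 0.5% DMSO. PTEN mRNA measured by TaqMan qRT-PCR, normalized to ACTB/GAPDH/POLR2A, bidirectional fit versus DMSO.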

Read-out in assay [15]: solute carrier (SLC22A1), SLC22A1 (gene 6580)
The assay can be described thus: LTEA_HepaRG_SLC22A1: Life Technologies and Expression Analysis (LTEA) Assay for solute carrier (SLC22A1) using HepaRG (AID 2283524). Summed up: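 Human HepaRG cells were plated 48 h, switched to serum-free induction medium, then exposed in duplicate for 48 h to 8-point half-log series from 100 uM in 0.5% DMSO. SLC22A1 mRNA measured by qRT-PCR, normalized to ACTB/GAPDH/POLR2A, fitted bidirectionally versus DMSO.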

Read-out in assay [16]: Pyruvate Dehydrogenase Kinase 4 (PDK4), PDK4 (gene 5166)
The assay can be described thus: LTEA_HepaRG_PDK4: Life Technologies and Expression Analysis (LTEA) Assay for Pyruvate Dehydrogenase Kinase 4 (PDK4) using HepaRG (AID 2283525). The procedure, abridged: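 Differentiated human HepaRG cells, pre-cultured 48 h, were exposed in duplicate for 48 h in serum-free induction medium to eight half-log concentrations up to 100 uM in 0.5% DMSO. PDK4 mRNA was quantified by qRT-PCR, normalized to ACTB, GAPDH and POLR2A, bidirectional fitting versus DMSO.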

Read-out in assay [17]: NAD(P)H dehydrogenase [quinone] 1 (NQO1), NQO1 (gene 1728)
The assay can be described thus: LTEA_HepaRG_NQO1: Life Technologies and Expression Analysis (LTEA) Assay for NAD(P)H dehydrogenase [quinone] 1 (NQO1) using HepaRG (AID 2283526). The procedure, abridged: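 HepaRG, 48 h post-plating → serum-free induction medium → test chemical 48 h (duplicate, 100 uM top, half-log x8, 0.5% DMSO) → RNA isolation → qRT-PCR, ACTB/GAPDH/POLR2A normalization; bidirectional curve fit vs DMSO baseline.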

Read-out in assay [18]: Nuclear factor erythroid 2-related factor 2 (Homo sapiens) (UniProt Q16236)
Nature of the assay: LTEA_HepaRG_NFE2L2: Life Technologies and Expression Analysis (LTEA) Assay for Nuclear factor erythroid 2-related factor 2 (NFE2L2) Transcription Factor using HepaRG (AID 2283527).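 For outcome: TaqMan qRT-PCR transcript level normalised to ACTB GAPDH and POLR2A housekeeping genes.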 Summed up: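 Differentiated human HepaRG cells in serum-free induction medium were exposed for 48 h to eight concentrations (top 100 uM, half-log dilutions, 0.5% DMSO), in duplicate. NFE2L2 mRNA was quantified by TaqMan qRT-PCR, normalized to ACTB, GAPDH and POLR2A, with bidirectional fitting versus DMSO.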

Read-out in assay [19]: succinate dehydrogenase complex iron sulfur subunit B (SDHB), SDHB (gene 6390)
Nature of the assay: LTEA_HepaRG_SDHB: Life Technologies and Expression Analysis (LTEA) Assay for succinate dehydrogenase complex iron sulfur subunit B (SDHB) using HepaRG (AID 2283528). Summed up:
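A human HepaRG culture in serum-free induction medium received test chemicals for 48 h over an eight-point range capped at 100 uM. SDHB expression change was quantified by qRT-PCR.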

Sequence of Nuclear factor NF-kappa-B p105 subunit (Homo sapiens) (P19838 whole entry, looked up): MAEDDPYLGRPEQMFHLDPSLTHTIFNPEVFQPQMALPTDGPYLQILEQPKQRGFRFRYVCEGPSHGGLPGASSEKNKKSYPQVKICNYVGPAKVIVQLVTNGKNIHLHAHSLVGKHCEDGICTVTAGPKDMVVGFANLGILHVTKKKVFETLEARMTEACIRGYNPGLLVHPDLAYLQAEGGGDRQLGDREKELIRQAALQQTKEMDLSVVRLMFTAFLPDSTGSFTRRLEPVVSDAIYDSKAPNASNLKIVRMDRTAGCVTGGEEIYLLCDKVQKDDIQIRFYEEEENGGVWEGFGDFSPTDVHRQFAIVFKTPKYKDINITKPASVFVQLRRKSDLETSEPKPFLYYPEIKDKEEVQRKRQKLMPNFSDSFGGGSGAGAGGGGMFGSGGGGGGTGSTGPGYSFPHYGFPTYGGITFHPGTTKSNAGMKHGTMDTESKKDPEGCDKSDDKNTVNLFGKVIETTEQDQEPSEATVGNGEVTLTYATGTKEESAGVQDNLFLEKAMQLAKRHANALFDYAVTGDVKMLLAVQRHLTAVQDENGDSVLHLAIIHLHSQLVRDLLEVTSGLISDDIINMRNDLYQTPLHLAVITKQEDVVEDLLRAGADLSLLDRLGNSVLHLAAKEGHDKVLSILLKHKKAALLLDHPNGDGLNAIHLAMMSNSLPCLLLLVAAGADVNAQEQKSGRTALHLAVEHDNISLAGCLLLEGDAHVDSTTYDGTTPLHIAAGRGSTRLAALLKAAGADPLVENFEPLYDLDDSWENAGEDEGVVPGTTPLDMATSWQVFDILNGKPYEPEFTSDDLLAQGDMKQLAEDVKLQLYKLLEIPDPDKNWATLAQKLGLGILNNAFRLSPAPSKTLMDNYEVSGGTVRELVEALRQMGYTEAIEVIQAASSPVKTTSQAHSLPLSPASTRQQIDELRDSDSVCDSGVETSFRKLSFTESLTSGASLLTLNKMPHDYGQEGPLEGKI
Sequence of Nuclear factor erythroid 2-related factor 2 (Homo sapiens) (Q16236 whole entry, looked up): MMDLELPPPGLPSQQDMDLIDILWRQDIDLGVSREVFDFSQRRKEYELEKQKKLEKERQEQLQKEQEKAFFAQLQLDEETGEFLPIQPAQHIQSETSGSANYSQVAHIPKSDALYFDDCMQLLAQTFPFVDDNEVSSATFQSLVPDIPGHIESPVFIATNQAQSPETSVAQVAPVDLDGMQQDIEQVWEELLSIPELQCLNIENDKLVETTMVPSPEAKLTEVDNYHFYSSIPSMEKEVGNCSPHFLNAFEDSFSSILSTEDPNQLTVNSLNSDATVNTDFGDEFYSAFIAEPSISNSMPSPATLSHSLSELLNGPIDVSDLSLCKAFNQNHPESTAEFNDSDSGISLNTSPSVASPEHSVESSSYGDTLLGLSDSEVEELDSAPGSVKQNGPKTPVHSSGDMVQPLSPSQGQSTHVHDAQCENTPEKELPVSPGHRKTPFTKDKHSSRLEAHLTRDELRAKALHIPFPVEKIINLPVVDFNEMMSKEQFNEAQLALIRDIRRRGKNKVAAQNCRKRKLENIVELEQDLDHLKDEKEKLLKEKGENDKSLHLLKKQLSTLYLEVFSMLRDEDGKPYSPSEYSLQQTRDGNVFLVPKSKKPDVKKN

Consider `CC[C@H](c1ccc(O)cc1)[C@@H](CC)c1ccc(O)cc1`, for which the half-maximal activity concentration (AC50) in assay [1] is 77.3 µM (active); in assay [2], 73.8 µM (active); in assay [4] it was 90.8 µM (active); in assay [5], 96.5 µM (active); in assay [7] it was 75.7 µM (active); in assay [13] it was 82.8 µM (active). The AC50 in assay [15] was 71.4 µM (active); in assay [16], 80.4 µM (active); in assay [17], 81.8 µM (active); in assay [18], 78.8 µM (active); in [19] it was 79.4 µM (active). Moreover, the outcome in [3] is “inactive”; in [6], “inactive”; in assay [8], “inactive”; in [9], “inactive”; with MYC, MYC (gene 4609), “inactive”; in assay [10], “inactive”. Further, the outcome in assay [11], in assay [12] and in assay [14] was inactive.
As for `CCCCCCCCOC(=O)CCCCCCCCC(=O)OCCCCCCCC`, the result in assay [1], in assay [2], in assay [3], in [4], in [5] and in assay [6] was inactive. For the same compound, the outcome in assay [7] was “inactive”; in assay [8] it was “inactive”; in assay [9], “inactive”; with MYC, MYC (gene 4609) it was “inactive”; in [10], “inactive”; in assay [11], “inactive”. The compound was called inactive in [12], in [13], in assay [14], in assay [16], in assay [17] and in [18]. The outcome in assay [19] was inactive.
As to `CC(C)(C)c1ccc(O)c(C(C)(C)C)c1`, the call in assay [1], in assay [2], in [4], in assay [5], in [6] and in assay [7] was inactive. Also, the outcome in assay [8] is “inactive”; in assay [9] it was “inactive”; in the assay with MYC, MYC (gene 4609) it was “inactive”; in assay [10], “inactive”; in assay [11], “inactive”; in assay [13] it was “inactive”. Moreover, the result in assay [14], in assay [15], in assay [16], in assay [17], in assay [18] and in assay [19] was inactive. The AC50 was 0.0804 µM (active) in assay [3] and 0.162 µM (active) in assay [12].
